Source: PubChem (National Center for Advancing Translational Sciences (NCATS))
Lassa entry inh = blocks Lassa virus binding to or entry into cells | Lassa virus pseudotype entry inhibition, cell reporter | Potency, µM (top dose mostly 37.9 µM), without a hit: top-dose activity change, negative = inhibition, hits mostly inhibitors | actives 1.2% (n = 300,000); calls by dose curve; tested in HEK293 cells; note: potency is the fitted concentration of half-maximal effect; nearly all actives have a fitted effect of over 50% in size
VACV Venus inh = inhibitors of vaccinia virus (Venus reporter) | Potency, µM (top dose mostly 36.5 µM), for inactives: at the top dose activity change, negative = inhibition, usual class: inhibitors | Vaccinia virus Venus reporter expression, fluorescence | actives 0.46% (n = 330,000); calls by dose curve; tested in A549 cells; note: potency is the fitted concentration of half-maximal effect; nearly all actives have a fitted effect of over 30% in size
Vaccinia mCherry = vaccinia inhibition (mCherry reporter). Vaccinia virus mCherry reporter infection, fluorescence. Potency, µM (titrated, usually from 36.5 µM), inactives show at the highest dose activity change, negative = inhibition, actives largely listed as inhibitors. actives 0.63% (n = 310,000). AID 720579; calls by dose curve; tested in A549 cells; note: potency is the fitted concentration of half-maximal effect; nearly all actives have a fitted effect of over 35% in size
HCMV inh = human cytomegalovirus inhibition | activity change, negative = inhibition, % at 57.5 µM | HFF cells, HCMV-luciferase reporter, 72 h; active compounds read low | actives 4.5% (n = 410,000); in the data active = activity change below about -60%; inconclusive = no clear call, values can overlap the other calls; inactive = above about -39%
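Human foreskin fibroblasts infected with luciferase-reporter HCMV at MOI 1 PFU/cell, compounds at two doses. Luciferase measured 72 h post infection; normalized to buffer-only basal and Salinomycin (10uM) controls.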
FMDV antiviral = foot and mouth disease virus antiviral activity. FMDV antiviral cell-based qHTS. Potency, µM (highest dose often 57.9 µM), for inactives: at the top dose activity change, negative = inhibition, most hits filed as inhibitors. actives 1.2% (n = 410,000). AID 1159524; calls by dose curve; tested in HEK293T cells; note: read-out not given here; potency is the fitted concentration of half-maximal effect; nearly all actives have a fitted effect of over 45% in size
MARV entry inh = inhibitors of Marburg virus binding or cell entry; Marburg virus pseudotyped entry inhibition, cell reporter; Potency, µM (top dose mostly 37.8 µM), for the others: at the top dose activity change, negative = inhibition, most hits filed as inhibitors; actives 1.8% (n = 300,000); AID 540276; calls by dose curve; tested in HEK293 cells; note: potency is the fitted concentration of half-maximal effect
* hit, by the source's call; ! = not confirmed by another sample; [ ] = dose if it differs, or a comment. The list is not random: actives were taken first. Their share in the collection is about 6.5%. % is set by controls: 0 for no effect and ±100 for the full control effect.

N#Cc1ccc(CSC2=NCCN2)cc1 was read as Lassa entry inh inconclusive, VACV Venus inh -21.9%, Vaccinia mCherry -22.0%, HCMV inh inconclusive, FMDV antiviral -27.5% and MARV entry inh inconclusive.
`COc1ccc(CN2CCC(Oc3ccc(C(=O)N4CCCC4)cc3)CC2)c(F)c1` gave Lassa entry inh -17.5%, VACV Venus inh -0.5%, Vaccinia mCherry -12.5%, HCMV inh -11.2, FMDV antiviral -13.0% and MARV entry inh -14.7%.
Screening Cc1ccc2nc(/C(C#N)=C/c3ccc(O)c(O)c3)[nH]c2c1 returned Lassa entry inh inconclusive, VACV Venus inh 35.1%, Vaccinia mCherry 5.62µM*, HCMV inh 90.0, FMDV antiviral 1.4% and MARV entry inh inconclusive.
COc1ccc(-n2c(CN3CCN(c4ccccc4)CC3)nc3ccc([N+](=O)[O-])cc3c2=O)c(OC)c1 was read as Lassa entry inh inconclusive, VACV Venus inh -4.7%, Vaccinia mCherry -9.2%, HCMV inh -78.5*, FMDV antiviral -8.4% and MARV entry inh -15.2%[46.1 µM].
`CCCN(Cc1ccccc1)C(=O)Nc1ccc2c(c1)nnn2C` gave Lassa entry inh 2.59µM*, VACV Venus inh 4.0%, Vaccinia mCherry -6.1%, HCMV inh -0.7 and MARV entry inh inconclusive.
Screening O=C(Oc1c(CN2CCOCC2)cc(Cl)c2cccnc12)c1ccc(F)cc1 returned Lassa entry inh inconclusive, HCMV inh -96.5*, FMDV antiviral -21.1% and MARV entry inh 10.3µM*.
For CN(Cc1nc2ccccc2c(=O)[nH]1)C(=O)c1ccc(S(=O)(=O)N(C)C)cc1 the results were Lassa entry inh 11.9%, HCMV inh -12.9, FMDV antiviral -11.2% and MARV entry inh 4.4%.
`COc1ccc(C)cc1Nc1c2c(nc3ccccc13)CCC2` gave Lassa entry inh inconclusive, VACV Venus inh -19.2%, Vaccinia mCherry inconclusive, HCMV inh -88.5*, FMDV antiviral inconclusive and MARV entry inh inconclusive.
`CCOC(=O)C(C)Oc1cccc2c(=O)n(CC(=O)NCc3ccc(F)cc3)ccc12` (centres undefined) gave HCMV inh -64.7* and FMDV antiviral -2.6%.
CN(c1ccccc1)S(=O)(=O)c1ccc(NC(=O)c2ccc(-c3ccccc3)cc2)cc1 was read as Lassa entry inh -8.3%[14.3 µM], VACV Venus inh inconclusive, Vaccinia mCherry -25.1%, HCMV inh -95.9*, FMDV antiviral inconclusive and MARV entry inh -19.8%.
Screening Cc1ccc(NC(=O)CSc2nn(-c3ccc(Cl)cc3)c(=S)s2)cc1S(=O)(=O)N(C)C returned Lassa entry inh 11.2µM*, VACV Venus inh inconclusive, Vaccinia mCherry inconclusive, HCMV inh -82.6*, FMDV antiviral inconclusive and MARV entry inh inconclusive.
For Cc1cc(N)n2nc(C(F)(F)F)nc2n1 the results were Lassa entry inh 6.1%[46.1 µM], VACV Venus inh -8.5%, Vaccinia mCherry -11.3%, HCMV inh -91.6*, FMDV antiviral -0.9% and MARV entry inh 7.3%[46.1 µM].
Screening Cc1ccccc1N(C(=O)c1snc(C(N)=O)c1N)C(C(=O)NC1CCCC1)c1ccco1 (centres undefined) returned Lassa entry inh inconclusive, VACV Venus inh -15.2%, Vaccinia mCherry inconclusive, HCMV inh -20.6, FMDV antiviral -5.7% and MARV entry inh -12.5%[46.1 µM].
CCOc1ccc(C(=O)O[C@H]2[C@H](Cc3ccccc3)NS(=O)(=O)[C@H]3C[C@@H]4C=C[C@]23O4)cc1 was read as VACV Venus inh -15.1%, Vaccinia mCherry -11.1%, HCMV inh 8.7 and FMDV antiviral 38.5%.
CC(C)c1ccc(NC(=O)c2ccc3oc(=O)c(S(=O)(=O)c4ccc(F)cc4)cc3c2)cc1 was read as Lassa entry inh 26.2%[46.1 µM], VACV Venus inh -6.6%, Vaccinia mCherry -6.3%, HCMV inh 71.2, FMDV antiviral inconclusive and MARV entry inh inconclusive.
`O=C(Nc1nc2c(F)cc(F)cc2s1)c1ccc(S(=O)(=O)N2CCc3ccccc32)cc1` gave Lassa entry inh inconclusive, VACV Venus inh inconclusive, Vaccinia mCherry inconclusive, HCMV inh -99.0* and FMDV antiviral -26.6%.
For Cn1c(=O)oc2cc(S(=O)(=O)N3CCCC(C(=O)NC4CCCc5ccccc54)C3)ccc21 (centres undefined) the results were VACV Venus inh inconclusive, Vaccinia mCherry inconclusive, HCMV inh -90.4* and FMDV antiviral -24.6%.
`O=C(NCCc1ccc(Cl)cc1)c1ccc(CS(=O)Cc2ccccc2Cl)o1` (centres undefined) gave Lassa entry inh inconclusive, VACV Venus inh -8.5%, Vaccinia mCherry -14.9%, HCMV inh -65.9*! and FMDV antiviral inconclusive.
NC(=O)CSc1nc2cc3c(cc2c(=O)n1CCCCCC(=O)NCc1ccc2c(c1)OCO2)OCO3 was read as Lassa entry inh -1.4%[46.1 µM], VACV Venus inh -24.5%, Vaccinia mCherry -20.0%, HCMV inh 63.6 and FMDV antiviral -13.6%.
`Oc1c(CN2CCN(c3ccccn3)CC2)cc(Cl)c2cccnc12` gave Lassa entry inh 12.6µM*, VACV Venus inh 11.2µM*, FMDV antiviral inconclusive and MARV entry inh 7.08µM*.
